Screening data (PubChem)
This is a sample that favours compounds with a hit; in the whole collection about 4.6% have one here.
Peg3 prom inh-1 = reduces Peg3 promoter-driven luciferase expression in HeLa; HeLa PEG-Prom luciferase reporter, luminescence, overnight; inhibition, % at 20 µM; 360,000 tested, 1.7% active;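 active = inhibition of at least 50% at 20 µM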
Mdm2 MdmX PPI = disrupts the human Mdm2-MdmX interaction | SaOS-2 split-luciferase Mdm2/MdmX complementation, luminescence | inhibition, % at 8 µM | 330,000 tested, 3% active;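 active = inhibition of at least 50% at 8 µM in the primary screen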
KKLEB cytotox = reduces viability of KKLEB cystic fibrosis airway cells; AID 602141; 360,000 tested, 0.36% active; KKLEB CF airway cells viability, ATPlite luminescence, overnight; hits give low values; cells stimulated with P. aeruginosa culture filtrate; activity change (cytotoxicity), % at 5 µM;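 active = corrected activity change at or below -50% at 5 µM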
CF NFkB block = inhibitors of cystic fibrosis induced NF-kB; 360,000 tested, 0.86% active; KKLEB NF-kB-GFP reporter, PAF-induced, GFP fluorescence overnight; inhibition, % at 5 µM;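 active = at least 50% inhibition at 5 µM, scaled per plate between neutral and stimulator controls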;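 note: PAF is a Pseudomonas aeruginosa culture filtrate used as stimulus; plate controls were PAF-stimulated DMSO wells for no effect and unstimulated DMSO wells for full effect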
HIF-2a block = blocks HIF-2a reporter activity | 786-0 RCC cells HIF-2a reporter, luciferase luminescence, overnight | inhibition, % at 18.8 µM | 360,000 tested, 0.72% active;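 active = inhibition of the luminescence signal of 40% or more relative to plate controls, in a single-dose primary screen at 18.75 µM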
ABHD5-PLIN5 inh = inhibitors of human ABHD5-perilipin-5 interaction; Split G. princeps luciferase complementation, luminescence, 4 h; inhibition, % at 4 µM; 360,000 tested, 0.78% active; AID 602281;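 active = inhibition above the mean inhibition across every tested compound plus 3 SD, cut at about 22% in these data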;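 note: 0% = DMSO only wells and the 100% control is not disclosed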
Mdm2 MdmX conf-1 = confirmation of human Mdm2/MdmX interaction inhibitors | inhibition, % at 8 µM | Mdm2-MdmX binding, luminescent assay | 10,000 tested, 55% active | shares compounds with Mdm2 MdmX PPI
FLuc counter = full-length luciferase inhibition in Mdm2/MdmX counter-screen. 6,200 tested, 77% active. SaOS-2 full-length luciferase counterscreen, luminescence. shares compounds with Mdm2 MdmX PPI. inhibition, % at 8 µM;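 active = mean inhibition at 8 µM reaching about 37%, which flags the compound as non-specific, limit read from the data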;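 note: p53-null SaOS-2 cells with luciferase driven by a doxycycline-inducible promoter; compound on cells about two nights before reading with doxycycline added after day one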
Peg3 prom inh-2 = Peg3 promoter inhibition confirmation; HeLa PEG-Prom luciferase reporter, luminescence, overnight; 1,300 tested, 84% active; shares compounds with Peg3 prom inh-1; inhibition, % at 20 µM;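 active = at 20 µM dose, 40% or more inhibition averaged across four replicates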
CF NFkB conf = confirmation of cystic fibrosis induced NF-kB inhibitors | shares compounds with CF NFkB block | KKLEB CF airway cells, PAF-induced NF-kB-GFP fluorescence, overnight | inhibition, % at 5 µM | 1,300 tested, 64% active;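 note: stimulus PAF is a Pseudomonas aeruginosa filtrate and not platelet activating factor; plate controls were DMSO wells with stimulus for no effect and unstimulated DMSO wells for full effect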
Mdm2 MdmX conf-2 = confirmation of inhibitors of human Mdm2/MdmX interaction, set 2; shares compounds with HIF-2a block; 740 tested, 99% active; SaOS-2 split-luciferase Mdm2/MdmX complementation, luminescence; AID 504601; inhibition, % at 8 µM;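 active = mean inhibition of the luminescence signal across two replicates at or above 26 percent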
HIF-2a conf = confirmation of HIF-2a inhibitors | 786-0 RCC cells, HIF-2a luciferase reporter luminescence, overnight | AID 651580 | inhibition, % at 18.8 µM | shares compounds with HIF-2a block | 1,800 tested, 56% active;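 active = mean inhibition across four replicates of at least 40 percent at the single tested concentration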
HIF-1a cs = counter-screen for HIF-2a inhibitors: HIF-1a inhibition in MiaPaCa-2 cells; shares compounds with HIF-2a block; MiaPaCa-2 HIF-1a luciferase reporter, desferoxamine, overnight; inhibition, % at 18.8 µM; 1,800 tested, 72% active; AID 651589;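 active = mean inhibition of the reporter signal across four replicates at the single tested dose of 50% or more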
* = called active by the depositor; x = not tested or not shown. Cut-off read from the data, not from the text of the source, unless noted: active = inhibition above about 40%; inactive = the rest.

SMILES | Peg3 prom inh-1 | Mdm2 MdmX PPI | KKLEB cytotox | CF NFkB block | HIF-2a block | ABHD5-PLIN5 inh | Mdm2 MdmX conf-1 | FLuc counter | Mdm2 MdmX conf-2 | HIF-2a conf | HIF-1a cs | others
O=C(NCCN1CCC(n2c(=O)[nH]c3ccccc32)CC1)c1cccc(F)c1 | x | x | x | x | -4.3 | -2.4 | x | x | x | x | x
OC(c1cc(-c2ccc(C(F)(F)F)cc2)nc(C(F)(F)F)c1)C1CCCCN1 (stereo not drawn) | 109.2* | 96.3* | -70.5* | 68.0* | 75.3* | -13.9 | 98.1* | 51.5* | 103.2* | 5.4 | 106.5*
CC1CCN(CC(CS(=O)(=O)c2ccc([N+](=O)[O-])cc2)N2CCC(C)CC2)CC1 (stereo not drawn) | 108.2* | 99.8* | -42.3 | 96.5* | 92.8* | -0.1 | 99.5* | 50.5* | 103.2* | 23.8 | 106.9* | CF NFkB conf=88.0*
Cc1cc(C(=O)CN2C(=O)c3ccccc3S2(=O)=O)c(C)n1C(C)C | 68.1* | 56.0* | -2.9 | 8.5 | 76.0* | -5.9 | 41.0* | 37.0* | x | 86.0* | 82.0* | Peg3 prom inh-2=74.1*
CCN1C[C@@H]2[C@@H]3C(=O)N(Cc4ccccc4)C(=O)[C@@H]3[C@](C)(C1=O)N2C(=O)c1ccccc1 | -2.1 | x | -11.8 | -10.7 | 12.6 | 6.3 | x | x | x | x | x
CC(C)Cn1c(N)c(C(=O)COC(=O)c2ccc3c(c2)OCCO3)c(=O)n(C)c1=O | 0.1 | 22.6 | -0.4 | -16.1 | 19.9 | 6.7 | x | x | x | x | x
O=C1c2ccccc2-c2onc3ccc(Oc4ccccc4)c1c23 | 104.4* | 96.3* | -82.7* | 85.3* | -5.7 | 7.1 | 63.3* | 50.5* | 102.7* | x | x
Nc1ccc(N(CCO)CCO)cc1 | 8.5 | 4.1 | -2.6 | 6.1 | 5.7 | -14.7 | x | x | x | x | x
O=C(CCl)N(c1ccccc1)C1CCS(=O)(=O)C1 (stereo not drawn) | 103.0* | 99.4* | -2.2 | 9.1 | 30.7 | 1.6 | 92.7* | 55.1* | 103.2* | x | x
Cn1nc([N+](=O)[O-])nc1Sc1nnc(-c2ccccc2)o1 | 28.6 | 100.4* | -13.4 | 27.7 | 30.9 | 5.8 | 76.2* | 51.5* | 75.2* | x | x
Cc1ccc(C)c(CN2C(=O)c3ccccc3S(=O)c3ccc(C(=O)N4CCN(c5ccccn5)CC4)cc32)c1 (stereo not drawn) | 33.9 | 99.1* | -7.9 | -0.6 | 8.3 | -9.6 | 88.5* | 53.6* | 101.2* | x | x
CC1C/C(=C/c2ccccn2)C(=O)/C(=C/c2ccccn2)C1 (stereo not drawn) | 100.3* | 98.5* | -62.3* | 85.7* | 93.9* | 75.7* | 100.2* | 51.4* | 102.7* | x | x
Cc1cc(F)ccc1S(=O)(=O)Nc1ccccc1C(=O)Nc1ccccc1-c1nc2ccccc2[nH]1 | 95.7* | 96.2* | -59.3* | 74.0* | 3.5 | -16.0 | 91.6* | 51.0* | 97.2* | x | x
CCN1C(=O)[C@H]2[C@@H](c3ccc(Cl)cc3)N3C(=O)CN(CCOC)C(=O)[C@@]3(Cc3ccccc3)[C@H]2C1=O | -3.2 | -31.8 | 0.7 | 5.9 | 16.6 | -3.5 | x | x | x | x | x
CCC[C@H](CN[C@@H](CNC)[C@H](C)CC)NCCc1cc(C(F)(F)F)cc(C(F)(F)F)c1 | 99.3* | 97.0* | -48.6 | 13.0 | 11.7 | 5.7 | 100.2* | 52.0* | 103.0* | x | x
COc1ccc(CC(=O)Nc2ccc(S(=O)(=O)N(C)C3CCN(C)CC3)cc2)cc1 | -16.0 | 12.0 | 6.5 | 6.8 | 5.8 | -6.7 | x | x | x | x | x
Cc1cccc(N(Cc2cc(=O)[nH]c3ccccc23)C(=O)CCl)c1 | 94.8* | 100.3* | -25.7 | 72.1* | 65.0* | 8.5 | 100.2* | 56.1* | 102.0* | 90.2* | 103.7* | CF NFkB conf=108.0*
Cc1ccc(S(=O)(=O)N2CCOCC2)cc1C(=O)OCC(=O)NC1CCCC1 | -3.7 | 14.2 | -18.1 | 5.1 | 6.3 | -5.6 | x | x | x | x | x
CCCNC(=O)N[C@H]1CC[C@@H](CCn2cc(-c3cccc(F)c3)nn2)O[C@@H]1CO | x | x | x | x | -1.4 | 5.9 | x | x | x | x | x
COC(=O)c1cccc(C#CC(NP(=O)(c2ccccc2)c2ccccc2)c2ccccc2)c1 (stereo not drawn) | 25.2 | 29.8 | -11.9 | 16.6 | -4.1 | 7.7 | x | x | x | x | x
CCOC(=O)C1=CCN(S(=O)(=O)c2ccccc2Br)C1c1cccc(C)c1 (stereo not drawn) | 27.3 | x | 0.1 | 14.9 | 9.2 | 0.7 | x | x | x | x | x
O=C1CCCCCN1C(=O)c1ccccc1 | 5.4 | x | -4.4 | 9.7 | -1.7 | -6.5 | x | x | x | x | x
CCc1ccccc1NC(=O)c1ccc(OCc2c(C)noc2C)cc1 | 13.9 | 11.9 | 2.9 | -21.6 | -15.2 | 7.7 | x | x | x | x | x
CCCCCCCCCCOC(=O)Cn1c(COc2ccc(Cl)cc2)[n+](C)c2ccccc21 | 98.3* | 78.0* | 1.2 | 11.8 | 19.2 | 10.1 | 74.0* | 59.4* | 103.0* | x | x
CCCC(=O)Nc1ccc2oc(-c3ccncc3)nc2c1 | -26.9 | -28.8 | -4.7 | 5.8 | -54.9 | -5.9 | x | x | x | x | x
Cc1ccc(C#N)c(SCc2nnc(-c3ccc(Cl)cc3)o2)n1 | 46.0 | 88.1* | -39.6 | -5.8 | 45.8* | 5.5 | 92.5* | 57.4* | x | 59.3* | 80.2*
CC(C)(C)OC(=O)C[C@H]1C/C=C\C[C@H](CC(=O)NCCO)C(=O)NC[C@@H](c2ccccc2)OC1=O | -3.6 | 37.3 | 7.7 | 15.3 | 5.6 | -1.4 | x | x | x | x | x
CN(CCc1ccccc1)C(=O)c1ccc(NC(=O)Cc2ccc(NC(=O)C3CCN(S(=O)(=O)c4cccc([N+](=O)[O-])c4)CC3)cc2)cc1 | 4.4 | x | -5.4 | 8.4 | -4.1 | 4.0 | x | x | x | x | x
O=C(O)c1cc(S(=O)(=O)Nc2ccc3c(c2)OCCO3)c(Cl)cc1Cl | 20.3 | 54.9* | -5.2 | 4.4 | 41.7* | -1.8 | 42.4* | 66.9* | x | 54.4* | 70.6*
